Measured values from paper PMC4336329 (PLoS ONE, 2015).
The whole screen tested about 310,000 compounds, of which about 14,000 (4.5%) showed an effect of 50% or more. Effects have a minus sign here. What follows is part of a selection rich in strong results, with near analogues and random picks from the rest.

Target: human ether-à-go-go-related gene (hERG) potassium channel (human, UniProt Q12809)
Experiment: primary screen, population patch clamp on CHO cells stably expressing hERG; higher = less effect of the substance
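Note: peak tail current of the secondary pulse compared with the same well before compound.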

Sequence of human ether-à-go-go-related gene (hERG) potassium channel (Q12809 whole entry, looked up): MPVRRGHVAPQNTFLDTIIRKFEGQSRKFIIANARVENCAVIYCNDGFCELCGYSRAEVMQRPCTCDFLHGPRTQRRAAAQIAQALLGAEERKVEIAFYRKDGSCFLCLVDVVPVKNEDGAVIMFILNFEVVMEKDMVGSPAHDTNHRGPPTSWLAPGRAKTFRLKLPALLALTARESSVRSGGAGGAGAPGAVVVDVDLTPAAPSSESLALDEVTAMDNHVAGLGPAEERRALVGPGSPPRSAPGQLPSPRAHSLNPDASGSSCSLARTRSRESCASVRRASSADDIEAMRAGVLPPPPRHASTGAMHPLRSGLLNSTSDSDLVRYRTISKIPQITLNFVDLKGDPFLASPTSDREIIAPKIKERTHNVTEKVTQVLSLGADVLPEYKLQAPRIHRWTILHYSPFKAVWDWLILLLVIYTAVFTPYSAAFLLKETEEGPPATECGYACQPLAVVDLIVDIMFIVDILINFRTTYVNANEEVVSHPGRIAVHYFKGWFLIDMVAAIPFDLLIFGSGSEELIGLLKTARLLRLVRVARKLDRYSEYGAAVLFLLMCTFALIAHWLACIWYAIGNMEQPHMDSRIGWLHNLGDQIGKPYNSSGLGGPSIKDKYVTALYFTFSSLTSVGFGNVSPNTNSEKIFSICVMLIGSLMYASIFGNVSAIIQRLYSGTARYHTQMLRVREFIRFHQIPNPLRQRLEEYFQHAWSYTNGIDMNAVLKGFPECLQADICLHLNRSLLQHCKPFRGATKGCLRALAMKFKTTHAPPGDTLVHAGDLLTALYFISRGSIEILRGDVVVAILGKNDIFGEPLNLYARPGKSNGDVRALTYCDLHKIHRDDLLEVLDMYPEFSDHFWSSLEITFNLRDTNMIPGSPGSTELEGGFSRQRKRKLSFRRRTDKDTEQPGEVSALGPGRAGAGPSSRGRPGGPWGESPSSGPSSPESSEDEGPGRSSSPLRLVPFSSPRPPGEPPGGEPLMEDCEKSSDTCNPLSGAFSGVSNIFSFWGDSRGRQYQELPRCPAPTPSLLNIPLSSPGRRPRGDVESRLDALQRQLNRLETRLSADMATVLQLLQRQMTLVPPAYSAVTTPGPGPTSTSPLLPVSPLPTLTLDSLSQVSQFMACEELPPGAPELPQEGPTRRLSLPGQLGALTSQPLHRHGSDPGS

SMILES	hERG current change (%, negative = inhibition) at 10uM
CC1CCCCN1Cc1c(O)ccc2c(=O)c(-c3ccc(Cl)cc3Cl)coc12 (centres unmarked)	-60.7%
Cc1cc(C)cc(NC(=O)CSc2ncc(S(=O)(=O)c3ccccc3)c(=O)[nH]2)c1	13.6%
COc1cc2nc(N(CCCN(C)C)C(=O)c3ccc(S(=O)(=O)N4CCc5ccccc5C4)cc3)sc2cc1OC.Cl	-9.41%
Cc1ccc(OCC(=O)N2CCc3ccccc3C2)c(C)c1	-16.1%
CNC(=O)C(=O)NCCCN1CCOCC1	7.92%
CC1CCc2ccccc2N1C(=N)N(C)C.Cl (centres unmarked)	3.44%
OCCC1CN(C2CSCCSC2)CCN1Cc1ccccc1 (centres unmarked)	11.9%
CCOC(=O)Cn1nnnc1CN(Cc1ccccc1)Cc1cc2cc(CC)ccc2[nH]c1=O	-11.2%
O=C(CSc1c2c(nc3cc(Cl)ccc13)CCCC2)NCCN1CCOCC1	3.58%
O=C(c1ccc(NS(=O)(=O)c2ccccc2)cc1)N1CCCCCC1	-11.9%
Cc1ccc(NC(=O)CCN2C(=O)C3CCCCC3C2=O)c(O)c1 (centres unmarked)	11.9%
Cc1ccc(C2(COC(=O)C(C)C)CO2)c(OC(=O)C(C)C)c1 (centres unmarked)	2.15%
CN(CC(=O)Nc1cccc(F)c1)C(=O)c1ccc(NC2CC2)c([N+](=O)[O-])c1	-68.5%
CCN1CCN(C(c2cccnc2)c2c(NC(=O)c3ccco3)sc(C)c2C)CC1 (centres unmarked)	-58.4%
COCC1CCCCC1OS(N)(=O)=O (centres unmarked)	5.38%
CCCCOc1ccc(C(=O)CCN2CCCCC2)cc1.Cl	-61.5%
COc1cccc(NC(=O)CCCCCN2C(=O)[C@@H]3Cc4ccccc4CN3C2=O)c1	-37.7%
CCOC(=O)Nc1ccc2c(c1)Sc1ccccc1N2C(=O)CCN1CCOCC1	-17.6%
Cc1csc2nc(COC(=O)c3cccc(N(C)C)c3)cc(=O)n12	-32.5%
C=CCn1c(CNC(=O)c2cccs2)nnc1SCC(=O)c1ccc(Br)cc1	-19.3%

SMILES	hERG current change (%, negative = inhibition) at 10uM
COc1ccc(C(c2sc3nc(C)nn3c2O)N2CCC3(CC2)OCCO3)cc1 (centres unmarked)	-2.74%
COc1cc2ccccc2cc1C(=O)Nc1ccccc1N1CCCC1	-4.16%
Cc1ccc(S(=O)(=O)c2nnn3c2nc(N2CCOCC2)c2ccccc23)c(C)c1	-31.3%
COc1ccc(C)cc1N(CC(=O)N1CCCCCC1)S(C)(=O)=O	12.2%
Cc1ccc(C(=O)C[n+]2cc(-c3ccc(C)cc3)n3c2CCCCC3)cc1.[Br-]	-53.1%
CCC(C)NS(=O)(=O)c1cccs1 (centres unmarked)	7.86%
O=C(NCc1cccnc1)c1cc(Sc2ccc(F)cc2F)nc2ccccc12	-55.3%
CNc1ccc(Br)cc(C(=O)/C=C/c2cccc(OC)c2)c1=O	-1.19%
CCOCCCNC(=S)Nc1ccc2nc(N3CCCC3)cc(C)c2c1	-73.3%
Cc1c(/C=C/C(=O)c2cccs2)cnn1C	-0.723%
c1ccc(N2CCN(c3nc(-c4cccs4)nc4ccccc34)CC2)cc1	-8.84%
CN1C(=O)C(=O)/C(=C(/O)c2ccc(Br)cc2)C1c1ccccc1F (centres unmarked)	8.71%
CC1(C)NC(=O)N(CC(=O)N2CCN(c3cccc(Cl)c3)CC2)C1=O	-6.67%
COc1cccc(-c2nc(CS(=O)(=O)CC(=O)N3CCN(C)CC3)c(C)o2)c1	8.02%
CCOc1cc(/C=C2/C(=O)ON=C2C)ccc1OCc1ccccc1F	10.6%
Cc1cccc(NC(=O)CSCC(=O)Nc2ccc(S(=O)(=O)N3CCOCC3)cc2)c1	-5.21%
Brc1cccc(OCCCN2CCCCCC2)c1.O=C(O)C(=O)O	-70%
CC1CCN(CCC(=O)N2CCCc3c2c(=O)oc2ccc(O)cc32)CC1	-14%
CCNC(=S)N1CCN(C(c2ccccc2)c2ccccc2)CC1	2.6%
COc1cc(CNC2CCCC2)c(Br)cc1OC1CCCC1.Cl	-45.9%

SMILES	hERG current change (%, negative = inhibition) at 10uM
Cc1c(C#N)c(NC(=O)CCl)n(Cc2ccccc2)c1C	31.1%
Br.C1=C(c2cccc3ccccc23)N2CCN=C2S1	-34.5%
COc1cc(OC)c(NC(=O)CN(C)S(=O)(=O)c2ccc3[nH]c(=O)oc3c2)cc1Cl	3.44%
COc1ccc(N2CCN(C(=O)COC(=O)Cc3cccc(OC)c3)CC2)cc1	-20%
CCOC(=O)C1CCN(CCCSc2ccccc2)CC1.Cl	-62.4%
Cc1cccc(N(C(=O)Cc2cccs2)C(C(=O)NC2CCCC2)c2ccncc2)c1 (centres unmarked)	8.83%
Cc1ccc(Nc2nc(N)nc(CN3CCN(Cc4ccc5c(c4)OCO5)CC3)n2)cc1	-73.3%
CCOc1cc(C(=O)N2CCC(CC3CC(c4cccc(Br)c4)=NO3)(C(=O)NCC3CCCCC3)CC2)cc(OCC)c1OCC (centres unmarked)	4.14%
Cc1ccc(SCC(=O)OCC(=O)N(CC(C)C)C2CCS(=O)(=O)C2)cc1C (centres unmarked)	-4.29%
CO/N=C(\N)c1nonc1N	0.407%
COc1ccc(CC(=O)Nc2nc3n(n2)C(c2ccccc2)CC(=O)N3)cc1OC (centres unmarked)	5.18%
C/C(=N\NC(=O)c1nn(C)c(C)c1Br)c1cccc(NC(=O)c2ccoc2C)c1	-23.2%
CCn1c(CCn2ccnc2C)n[nH]c1=S	-1.48%
COc1ccc(C(=O)NCc2ncccc2C)cc1OC1CCN(C(C)=O)CC1	9.32%
CCN1CCN(c2ccc([N+](=O)[O-])cc2C#N)CC1	-68.2%
O=C(Nc1cccc(Cl)c1)c1nc[nH]c1C(=O)N1CCN(c2ccccc2)CC1	8.06%
COc1ccc(CCNC(=S)NC2CCN(Cc3ccccc3)CC2)cc1	-36.9%
CC(C)C(NS(=O)(=O)c1cccc2nsnc12)C(=O)NCc1ccc2c(c1)OCO2 (centres unmarked)	-18.7%
Cl.OCCNc1nc(N2CCCCC2)nc2ccccc12	-58.2%
